Results taken from PubChem BioAssay.
Activity calls are given as the source filed them.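 The calls were made as follows, unless noted: active = inhibition at or above 50% at 10 µM; inactive = inhibition below 50%.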

Experiments:
[1] = inhibitors of TNFa-induced NFkB p65 translocation, primary screen, imaging, HUVEC, MLSMR starter and 10KST1 sets (AID 438;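 active = inhibition above 20% together with a positive visual image hit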;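 also: compound added about 3h40 before a 20 min TNFalpha stimulation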;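 as to inhibition: signal is the nuclear over cytoplasmic p65 intensity ratio per well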); conditions: HUVEC TNFa-induced p65 nuclear translocation; cell count: measured here: nuclei count (cytotoxicity indicator), at 2.08 µM; inhibition: at 2 µM, stronger effect = higher value, 0% TNFa-plus-vehicle, 100% no-TNFa wells
[2] = reduction of polyQ htt aggregates in cells – imaging, exon1htt(103Q)mCFP cells, high-content imaging, primary screen (AID 483;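 active = visual image review flags a hit and inhibition of aggregation exceeds 20%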;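 also: compound exposure lasted 3 days before fixation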;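 as to nuclei count: percent of the per-plate median nuclei count of sample wells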); conditions: exon1htt(103Q)mCFP cell line, aggregate imaging, at 2 µM; inhibition of aggregation: stronger effect = higher value; nuclei count: measured here: cell count, toxicity
[3] = endothelial E-selectin expression blockers – imaging, HUVEC, immunofluorescence, MLSMR starter and 10KST1 sets, primary screen (AID 487;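 active = visually confirmed hit in the image check and inhibition above 20%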;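 as to inhibition: signal is fraction of cell area covered by stained E-selectin grains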;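 as to nuclei count: 100% = median nuclei count of all wells on the same plate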); conditions: HUVEC TNFalpha-induced E-selectin immunofluorescence imaging, at 2 µM; inhibition: stronger effect = higher value; nuclei count: measured here: cell number, toxicity
[4] = molecular target: Voltage-gated potassium channel subunit beta-2 (Rattus norvegicus) (UniProt P62483); test: inhibitors of rat Kvbeta2 reductase activity – biochemical, NADPH fluorescence, primary screen (AID 622;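 active = fluorescence slope higher than the sample average by over 3 SD, cut at about -0.22 in these data, passing the limit was not always enough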;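 also: slope of raw intensity against log time taken from 70 to 1610 s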); conditions: recombinant KvBeta, 4-cyanobenzaldehyde reduction, at 10 µM, stronger effect = higher value
Sequence of Voltage-gated potassium channel subunit beta-2 (Rattus norvegicus) (P62483 whole entry, looked up): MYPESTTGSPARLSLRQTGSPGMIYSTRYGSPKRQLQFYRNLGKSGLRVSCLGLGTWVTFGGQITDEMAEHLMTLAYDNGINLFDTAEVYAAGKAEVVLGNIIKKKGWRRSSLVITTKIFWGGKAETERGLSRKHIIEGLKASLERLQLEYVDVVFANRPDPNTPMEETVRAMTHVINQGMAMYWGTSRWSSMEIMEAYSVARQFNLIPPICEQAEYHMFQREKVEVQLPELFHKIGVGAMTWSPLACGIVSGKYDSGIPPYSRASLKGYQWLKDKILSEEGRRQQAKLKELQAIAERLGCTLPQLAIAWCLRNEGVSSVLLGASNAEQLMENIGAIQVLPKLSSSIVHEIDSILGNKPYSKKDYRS

[5] = molecular target: Voltage-gated potassium channel subunit beta-2 (Rattus norvegicus) (UniProt P62483); test: enhancers of rat Kvbeta2 NADPH turnover – biochemical, NADPH fluorescence, primary screen (AID 623;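 active = NADPH fluorescence slope more negative than the mean of all samples by about 3 SD, 99.7% confidence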;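 also: fluorescence intensity change per second fitted from 20 to 320 s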); conditions: Recombinant KvBeta, NADPH fluorescence decrease slope, 10 min; at 10 µM; stronger effect = lower value
[6] = molecular target: Alpha-2C adrenergic receptor (Homo sapiens) (UniProt P18825); test: compounds altering alpha2C-coupled GIRK flux – cell-based, HEK293 alpha2C/GIRK1/2, thallium flux, primary screen (AID 624;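 active = fluorescence slope after compound addition differing from the mean of all screened samples at 99.7% confidence, in either direction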;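 also: slope of fluorescence ratio to pre-addition baseline per second over 15 to 24 s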); conditions: thallium flux BTC fluorescence, at 10 µM, actives lie on both sides
Sequence of Alpha-2C adrenergic receptor (Homo sapiens) (P18825 whole entry, looked up): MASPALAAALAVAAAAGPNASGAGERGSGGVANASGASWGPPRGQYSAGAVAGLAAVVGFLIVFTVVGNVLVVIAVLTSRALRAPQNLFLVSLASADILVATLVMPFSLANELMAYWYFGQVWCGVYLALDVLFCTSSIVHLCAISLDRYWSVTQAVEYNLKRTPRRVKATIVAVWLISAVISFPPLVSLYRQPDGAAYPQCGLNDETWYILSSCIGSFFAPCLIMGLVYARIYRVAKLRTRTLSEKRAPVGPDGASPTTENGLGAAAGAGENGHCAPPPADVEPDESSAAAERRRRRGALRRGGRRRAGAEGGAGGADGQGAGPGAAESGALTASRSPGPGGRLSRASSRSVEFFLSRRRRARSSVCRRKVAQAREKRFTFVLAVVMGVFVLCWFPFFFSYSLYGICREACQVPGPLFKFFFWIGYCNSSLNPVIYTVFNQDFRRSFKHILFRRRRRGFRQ

[7] = blockers of RIG-like receptor reporter activation – cell-based, Sendai virus stimulus, luciferase, 10K MLSCN set, TLR/RLR signaling modifier project, primary screen (AID 602276); conditions: HEK293 RL24 IRF3 luciferase reporter, at 10 µM, stronger effect = higher value;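 also: firefly luciferase from ISG56 promoter only with Renilla not read in this screen; 0% = Sendai virus plus DMSO and 100% = medium plus DMSO without virus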
[8] = TLR3 IRF3 reporter activation blockers – cell-based, poly I:C stimulus, luciferase, 10K MLSCN set, primary screen (AID 602277;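 active = inhibition of the reporter signal at or above 50%; inactive = inhibition below 50%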); conditions: HEK293-TLR3 RL24 IRF3 luciferase reporter, at 10 µM, stronger effect = higher value

Row | SMILES | cell count [1] | inhibition [1] | inhibition of aggregation [2] | nuclei count [2] | inhibition [3] | nuclei count [3] | fluorescence slope [4] | NADPH fluorescence slope [5] | slope [6] | inhibition [7] | inhibition [8]
1 | CCOC(=O)c1ccc(N2C(=O)CC(N3CCN(C/C=C/c4ccccc4)CC3)C2=O)cc1 (stereo unspecified) | 375 | -4.9% (inactive) | -10.3% (inactive) | 103% | -52.6% (inactive) | 125% | -0.39 (inactive) | 1.2e-05 (inactive) | 0.008 (inactive) | 9.04% (inactive) | 16.7% (inactive)
2 | CCOc1ccc(C2CC(=O)NC3=C2C(=O)CCC3)cc1Cl (stereo unspecified) | 481 | 10% (inactive) | 5.5% (inactive) | 106% | -1.1% (inactive) | 110% | -0.407 (inactive) | -3.2e-05 (inactive) | 0.00268 (inactive) | 5.45% (inactive) | 13.2% (inactive)
3 | C=C(Cl)COc1ccc2c(C)cc(=O)oc2c1 | 319 | -6.8% (inactive) | -0.8% (inactive) | 71.6% | -31.6% (inactive) | 101% | -0.587 (inactive) | 3.6e-07 (inactive) | 0.00646 (inactive) | -24.5% (inactive) | -67.7% (inactive)
4 | COc1ccc(-c2nnc(SCC(=O)Nc3ccc(Cl)cc3)n2C)cc1 | 327 | -5.5% (inactive) | -26.9% (inactive) | 139% | -77.8% (inactive) | 122% | -0.462 (inactive) | 3.4e-05 (inactive) | 0.00817 (inactive) | -16% (inactive) | -1.71% (inactive)
5 | CN(C)/C=C1\N=C(c2ccc3c(c2)OCO3)OC1=O | 462 | 15.8% (inactive) | -17.4% (inactive) | 104% | 46.5% (inactive) | 108% | -0.451 (inactive) | 1.5e-05 (inactive) | 0.0038 (inactive) | -20.5% (inactive) | -55.4% (inactive)
6 | COc1ccc(C(=O)NCC(=O)NC2=NCCS2)cc1 | 772 | -11.6% (inactive) | -22.1% (inactive) | 69.1% | -43.6% (inactive) | 106% | -0.591 (inactive) | -5.5e-05 (inactive) | 0.00756 (inactive) | 5.81% (inactive) | 28.4% (inactive)
7 | CC1(C)NC(=O)N(CC(O)COc2cccc(F)c2)C1=O (stereo unspecified) | 690 | -1.1% (inactive) | 8.4% (inactive) | 72.2% | -65.7% (inactive) | 105% | -0.592 (inactive) | -2.3e-05 (inactive) | 0.00622 (inactive) | -5.23% (inactive) | 19.5% (inactive)
8 | O=C(c1ccccc1Br)N1CCN(c2ccccc2)CC1 | 619 | 1.2% (inactive) | -1.6% (inactive) | 100% | -38.7% (inactive) | 123% | -0.488 (inactive) | -0.000203 (inactive) | 0.00488 (inactive) | 9.32% (inactive) | 14.8% (inactive)
9 | COC(=O)c1ccc2c(c1)nc(C)n2CCO | 360 | -4% (inactive) | -26% (inactive) | 139% | -23.6% (inactive) | 94.3% | -0.315 (inactive) | -2.9e-05 (inactive) | 0.00466 (inactive) | 5.24% (inactive) | 12.5% (inactive)
10 | c1ccc(C2(Cn3ccc4ccccc43)OCCO2)cc1 | 311 | -13% (inactive) | -6% (inactive) | 109% | -115% (inactive) | 123% | -0.482 (inactive) | 2.6e-06 (inactive) | 0.00648 (inactive) | 4.02% (inactive) | 12% (inactive)
11 | O=C(c1ccco1)N1CCN(CCCCN2C(=O)c3ccccc3C2=O)CC1 | 265 | 26.7% (inactive) | 16% (inactive) | 89.1% | 5.7% (inactive) | 95.4% | -0.593 (inactive) | 4.7e-06 (inactive) | 0.00572 (inactive) | 15.1% (inactive) | 36.3% (inactive)
12 | CCCCCn1c(CN2CCN(C(=O)c3ccco3)CC2)nc2c1c(=O)n(C)c(=O)n2C | 726 | -14.6% (inactive) | -17.8% (inactive) | 103% | -13.1% (inactive) | 113% | -0.57 (inactive) | -5.2e-05 (inactive) | 0.00727 (inactive) | 1.47% (inactive) | 11.3% (inactive)
13 | CC(C)=CCCC(C)CN(C)CCc1ccccn1 (stereo unspecified) | 281 | -2.1% (inactive) | 27.8% (inactive) | 92.8% | -75.4% (inactive) | 108% | -0.448 (inactive) | -0.000147 (inactive) | 0.00676 (inactive) | -1.84% (inactive) | 20.8% (inactive)
14 | Cc1cc2ccccc2c(=O)n1CC(=O)Nc1ccc2c(c1)OCO2 | 455 | 0% (inactive) | -12.3% (inactive) | 108% | -85.2% (inactive) | 109% | -0.48 (inactive) | -2.6e-05 (inactive) | 0.00487 (inactive) | 2.31% (inactive) | 23.9% (inactive)
15 | CCOC(=O)C(C)Sc1nnc(Cc2cc(=O)[nH]c(=O)[nH]2)n1-c1ccc(Cl)cc1 (stereo unspecified) | 817 | -6.8% (inactive) | 4.6% (inactive) | 107% | -37.1% (inactive) | 99.1% | -0.615 (inactive) | 5.1e-06 (inactive) | 0.00534 (inactive) | 15.5% (inactive) | 12% (inactive)
16 | CCOC(=O)c1ccc(NC(=O)CCc2nc(-c3cccc(C)c3)no2)cc1 | 387 | 12.6% (inactive) | -10.1% (inactive) | 102% | -1% (inactive) | 100% | -0.565 (inactive) | -6.8e-05 (inactive) | 0.00651 (inactive) | -14.6% (inactive) | -24% (inactive)
17 | COc1ccc(-c2oc3ncn(CCN4CCOCC4)c(=N)c3c2-c2ccc(OC)cc2)cc1 | 688 | -9.5% (inactive) | 17.4% (inactive) | 75.4% | -16.4% (inactive) | 98% | -0.32 (inactive) | -6.6e-05 (inactive) | 0.00302 (inactive) | 1.98% (inactive) | -0.246% (inactive)
18 | CCOC(=O)c1c(N)sc(C(=O)N2CCOCC2)c1C | 314 | -11.5% (inactive) | 12.2% (inactive) | 103% | -10.6% (inactive) | 119% | -0.345 (inactive) | 2.6e-05 (inactive) | 0.00763 (inactive) | 16.8% (inactive) | 18.1% (inactive)
19 | Cc1ccccc1-n1nc(C)c2cc(C(=O)NCc3cccnc3)sc21 | 374 | -1.1% (inactive) | -18.9% (inactive) | 116% | -51.5% (inactive) | 113% | -0.493 (inactive) | -6.5e-05 (inactive) | 0.0199 (active) | 10.7% (inactive) | 44.3% (inactive)
20 | COc1ccc(C(=O)N(CCCO)Cc2cc3c(C)ccc(C)c3[nH]c2=O)cc1OC | 647 | -3% (inactive) | 12.4% (inactive) | 91.4% | 19.2% (inactive) | 86.7% | -0.389 (inactive) | -0.00013 (inactive) | 0.00636 (inactive) | 8.26% (inactive) | 19% (inactive)
21 | CCOn1c(=O)c(=O)n(OCc2ccccc2)c2ccccc21 | 355 | 0.3% (inactive) | 13% (inactive) | 97.7% | -32.9% (inactive) | 120% | -0.345 (inactive) | -5.2e-05 (inactive) | 0.00578 (inactive) | 19.9% (inactive) | 25% (inactive)
22 | O=C(COC(=O)c1cncc(Br)c1)NCCC1=CCCCC1 | 555 | -7.6% (inactive) | 6% (inactive) | 107% | -26.8% (inactive) | 116% | -0.338 (inactive) | -3.9e-05 (inactive) | 0.00679 (inactive) | 1.87% (inactive) | 25.9% (inactive)
23 | CCc1cccc2c(=O)c(C(=O)N3CCCCCC3)c[nH]c12 | 538 | -26.5% (inactive) | 7.9% (inactive) | 87.7% | -31% (inactive) | 94.3% | -0.513 (inactive) | -5.1e-05 (inactive) | 0.0048 (inactive) | 4.31% (inactive) | -4.51% (inactive)
24 | COc1cc(NC(=O)CN(c2cc(C)cc(C)c2)S(=O)(=O)c2c(C)noc2C)cc(OC)c1 | 541 | 2.3% (inactive) | -25% (inactive) | 80.6% | -42.2% (inactive) | 118% | -0.619 (inactive) | 2.8e-05 (inactive) | 0.00758 (inactive) | 18.7% (inactive) | 19.5% (inactive)
25 | COC(=O)c1c(O)ccc(Oc2ccccc2)c1C(=O)OC | 667 | -5.3% (inactive) | 28.9% (inactive) | 71.8% | -17.9% (inactive) | 107% | -0.257 (inactive) | -2.9e-06 (inactive) | 0.0066 (inactive) | 15.3% (inactive) | 21.8% (inactive)
26 | COc1cc(Cl)c(C)cc1NC(=O)COC(=O)c1cnc(C)cn1 | 345 | 3.8% (inactive) | 16.5% (inactive) | 95.2% | -118% (inactive) | 110% | -0.51 (inactive) | 3.8e-05 (inactive) | 0.00519 (inactive) | -3.59% (inactive) | 12.5% (inactive)
